Assay results as given in PubChem BioAssay (NCI).
Compounds without any hit were thinned out: in the full panel of roughly 83,000, 20% have a hit.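 In brief: 96-well plates, 48 h treatment, single concentration, percent growth endpoint.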 Unmarked numbers belong to inactive results. The source made the active and inactive calls. The calls were made as follows: active = growth percent below 10; inactive = the rest.

Columns and labels:
Test in all cases: NCI-60 one-dose screen, 48 h (100 = growth as untreated, 0 = no growth, -100 = all killed)
Details in all cases: 10 µM unless noted
SR leukemia = tested on: SR leukemia
RPMI-8226 leukemia = tested on: RPMI-8226 leukemia
OVCAR-8 ovarian = tested on: OVCAR-8 ovarian
OVCAR-5 ovarian = tested on: OVCAR-5 ovarian
OVCAR-4 ovarian = tested on: OVCAR-4 ovarian
SK-OV-3 ovarian = tested on: SK-OV-3 ovarian
IGROV1 ovarian = tested on: IGROV1 ovarian
OVCAR-3 ovarian = tested on: OVCAR-3 ovarian
HS 578T breast = tested on: HS 578T breast
NCI/ADR-RES ovarian = tested on: NCI/ADR-RES ovarian
T-47D breast = tested on: T-47D breast
BT-549 breast = tested on: BT-549 breast
MDA-MB-435 melanoma = tested on: MDA-MB-435 melanoma
SW-620 colon = tested on: SW-620 colon
MCF7 breast = tested on: MCF7 breast
HCT-116 colon = tested on: HCT-116 colon
HCC-2998 colon = tested on: HCC-2998 colon
KM12 colon = tested on: KM12 colon
MDA-MB-468 breast = tested on: MDA-MB-468 breast

Row | SMILES | growth (SR leukemia) | growth (RPMI-8226 leukemia) | growth (OVCAR-8 ovarian) | growth (OVCAR-5 ovarian) | growth (OVCAR-4 ovarian) | growth (SK-OV-3 ovarian) | growth (IGROV1 ovarian) | growth (OVCAR-3 ovarian) | growth (HS 578T breast) | growth (NCI/ADR-RES ovarian) | growth (T-47D breast) | growth (BT-549 breast) | growth (MDA-MB-435 melanoma) | growth (SW-620 colon) | growth (MCF7 breast) | growth (HCT-116 colon) | growth (HCC-2998 colon) | growth (KM12 colon) | growth (MDA-MB-468 breast)
1 | Cc1ccc(-c2nc(Nc3ccccc3S(N)(=O)=O)c3ccccc3n2)cc1 | 46.7% | 59.7% | 55.6% | 85.3% | 74.2% | 91.4% | 82.3% | 97.1% | 76.8% | 55.7% | 90.8% | 115% | 85.4% | 85.8% | 81.6% | 40% | 104% | 65.3% | 98.4%
2 | C=C1CCC2C3(C)COC(c4ccc(F)cc4)OC3CCC2(C)C1CC(O)C1=CCOC1=O (centres undefined) | 21.6% | 21.9% | -2.76% (active) | 51% | 53.8% | 98% | 36.5% | 63.4% | 71% | 0.657% (active) | 31.6% | -31.9% (active) | 29.6% | 2.53% (active) | 12.3% | -50.2% (active) | 24.3% | 49.7% | 18.8%
3 | COc1cc2c3c(n(CCCN4CCC[C@@H]4CO)c(=O)c2cc1OC)-c1cc2c(cc1C3=O)OCO2 | -25.5% (active) | -28.4% (active) | -76.8% (active) | -98.7% (active) | -82.2% (active) | 27.1% | -88.9% (active) | -94.4% (active) | -6.35% (active) | -67.4% (active) | 49.3% | 34.9% | -86.8% (active) | -77.8% (active) | -84.9% (active) | -59.1% (active) | -99.4% (active) | -98.2% (active) | -92.4% (active)
4 | CCOC(=O)C1=C(N)N(c2ccccc2)C2=C(C(=O)CC(C)(C)C2)C1c1ccc([N+](=O)[O-])cc1 (centres undefined) | 66.4% | 82.6% | 103% | 101% | 97.3% | 105% | 108% | 121% | 100% | 98.2% | 91.2% | 102% | 102% | 96.9% | 83.8% | 83.8% | 100% | 99.5% | 96.1%
5 | Cn1cc(-c2nc(N)nnc2-c2c[nH]c3ccc(Br)cc23)c2cc(Br)cnc21 | -17.2% (active) | -12% (active) | 1.57% (active) | 21.8% | 32.8% | 9.61% (active) | 14.2% | 0.628% (active) | 30.2% | 12.5% | 34.6% | -33.4% (active) | -20.8% (active) | 20.8% | 3.81% (active) | -37.1% (active) | 1.16% (active) | 5.44% (active) | 1.62% (active)
6 | O=C(O)Cn1c(O)c(/C=C2/C=c3cc4c(cc3=NC2=O)OCCO4)sc1=S | 89.2% | 98.2% | 110% | 112% | 109% | 129% | 114% | 110% | 107% | 103% | 104% | 104% | 102% | 113% | 86.3% | 103% | 109% | 104% | 111%
7 | CC(=O)Nc1ccc(C(=O)NC(=S)Nc2ccc(S(N)(=O)=O)cc2)cc1 | 105% | 105% | 94.6% | 96.5% | 84.9% | 101% | 92.3% | 97.7% | 94.5% | 95.9% | 73.8% | 94.4% | 97.5% | 98% | 93% | 99.4% | 97.2% | 97.5% | 80.2%
8 | CN(C)c1nc(NCCNS(=O)(=O)c2ccc(C3=Nc4c(N)nc(N)nc4NC(c4ccccc4)C3)cc2)nc(Nc2ccc(F)cc2)n1 (centres undefined) | 1.17% (active) | 4.93% (active) | 42.3% | 75.3% | 38.9% | 80.7% | 32.1% | 45.2% | 46.3% | 92.9% | 39.8% | 29.1% | 41.6% | 49.9% | 17.3% | 32.7% | 31.9% | 33.8% | -35.8% (active)
9 | CC(=O)OCC1OC(OC2C(COC(C)=O)OC(n3cc(COc4ccc5ccc(=O)oc5c4)nn3)C(OC(C)=O)C2OC(C)=O)C(OC(C)=O)C(OC(C)=O)C1OC(C)=O (centres undefined) | 98.1% | 97.3% | 106% | 112% | 115% | 109% | 111% | 113% | 89.2% | 99.9% | 103% | 101% | 101% | 106% | 90.9% | 106% | 108% | 103% | 108%
10 | COc1ccc(Cc2nn(CC(=O)N/N=C/c3ccc(F)cc3)c(=O)c3c(C)noc23)cc1 | 53.2% | 64.7% | 38.6% | 55% | -35.8% (active) | -72.1% (active) | 39.7% | 47% | 23.1% | 38.4% | -14.1% (active) | 43.2% | 48.1% | 61.4% | 56.5% | 5.98% (active) | 39.3% | 73.1% | 63.2%
11 | COc1cc(C2CC(c3ccc(S(=O)(=O)NCCNc4nc(Nc5ccc(F)cc5)nc(N(C)C)n4)cc3)=Nc3c(N)nc(N)nc3N2)cc(OC)c1OC (centres undefined) | 36.1% | 24.8% | 93.1% | 98.4% | 85.6% | 110% | 81.7% | 93.6% | 76.5% | 95.6% | 56.2% | 62.8% | 87.1% | 96.3% | 51.1% | 82.6% | 87.5% | 95.5% | 0.318% (active)
12 | COC(OC)C1=C(C)OC(N)=C(C#N)C12C(=O)Nc1ccccc12 (centres undefined) | 73% | 94.3% | 91.9% | 112% | 101% | 111% | 92% | 101% | 95.4% | 99.2% | 100% | 123% | 94.8% | 85.5% | 60.7% | 100% | 106% | 95.3% | 85.9%
13 | CC1(C)CC[C@]2(C(=O)O)CC[C@]3(C)C(=CCC4[C@@]5(C)C[C@@H](O)[C@@H]6OC(c7cccc(Br)c7)OC[C@@]6(C)C5CC[C@]43C)C2C1 (some centres undefined) | 30.6% | 18.9% | 40% | 67.5% | 52.4% | 101% | 66.7% | 34.9% | 65.3% | 40.6% | 39.4% | 44.4% | 61.2% | 25% | 18.6% | 10.8% | 34.8% | 20.8% | 23.6%
14 | O=C(COc1ccc2c(c1)CCCC(=O)N2)NCc1ccccc1 | 27.6% | 94.9% | 99.5% | 101% | 92% | 89.5% | 111% | 85.4% | 94.2% | 80.2% | 95.7% | 104% | 3.41% (active) | 60.9% | 59.3% | 93.5% | 95.9% | 58.9% | 28.8%
15 | CCN(CC)CCOc1ccc(Nc2ncc3cc(-c4ccc(O)c(C#N)c4)c(=O)n(C)c3n2)cc1 | -8.11% (active) | 65% | 92.8% | 88.2% | 89.3% | 64.7% | 46.9% | 83.7% | 76.5% | 114% | 36.5% | 112% | 29.9% | 110% | 16.8% | 32.9% | 111% | 72.4% | 63.5%
16 | Cc1ccc(-n2c(-c3cc4ccccc4nc3Cl)noc2=O)cc1 | 31.8% | 81.2% | 94.4% | 98.1% | 92.5% | 80.1% | 90.9% | 99.8% | 80.9% | 52.3% | 63.9% | 81.1% | 6.44% (active) | 68.9% | 64.5% | 86% | 90.9% | 55% | 16.2%
